In all, about 39,000 compounds went through this assay and about 3,300 (8.5%) were called active. The list comes from a sample in which actives are over-represented; it also holds similar structures and randomly drawn compounds.

This assay has as its system HepG2. Briefly: cytotoxicity call (relative viability < 0.9). The conditions noted are these: 10 µM.
As for `CC(C)NC(=O)Nc1ccc2c(c1)C(=O)N([C@@H](C)CO)C[C@@H](C)[C@@H](CN(C)C(=O)Nc1cccc3ccccc13)OCCCC[C@@H](C)O2`, the cytotoxicity call is “inactive”. As for `C[C@@H]1CCCCO[C@H](CN(C)CC2CCCCC2)[C@H](C)CN([C@@H](C)CO)C(=O)c2cc(NS(=O)(=O)c3ccc(F)cc3)ccc2O1`, the cytotoxicity call was “inactive”. Turning to `C[C@@H]1CN([C@H](C)CO)C(=O)Cc2cc(NS(=O)(=O)c3ccc(F)cc3)ccc2O[C@H]1CN(C)CC1CC1`, the cytotoxicity call is “inactive”. Turning to `C[C@@H]1CN([C@H](C)CO)S(=O)(=O)c2ccc(C#Cc3ccncc3)cc2O[C@@H]1CN(C)C(=O)C1CCOCC1`, the cytotoxicity call was “active”.

For the compound `CCOc1ccc(NC(C)=O)cc1`, the cytotoxicity call is “inactive”. Turning to `C[C@@H]1CN([C@@H](C)CO)C(=O)c2cccc(NC(=O)Nc3ccc4c(c3)OCO4)c2O[C@H]1CN(C)S(=O)(=O)c1cn(C)cn1`, the cytotoxicity call was “inactive”.

In the case of `COc1ccc(S(=O)(=O)Nc2ccc3c(c2)CC(=O)N([C@H](C)CO)C[C@@H](C)[C@H](CN(C)Cc2ccc(C(=O)O)cc2)O3)cc1`, the cytotoxicity call was “inactive”.

As to `Cc1noc(C)c1NC(=O)N(C)C[C@@H]1OCCCC[C@H](C)Oc2ccc(NS(=O)(=O)c3ccccc3)cc2C(=O)N([C@H](C)CO)C[C@@H]1C`, the cytotoxicity call is “inactive”.

With `C[C@@H]1O[C@@H](O[C@@H]2CC[C@@]3(C)[C@@H](CC[C@]4(C)[C@@H]3CC=C3[C@@H]5CC(C)(C)CC[C@]5(C(=O)O[C@@H]5O[C@H](CO[C@@H]6O[C@H](CO)[C@@H](O)[C@H](O)[C@H]6O)[C@@H](O)[C@H](O)[C@H]5O)CC[C@]34C)[C@]2(C)CO)[C@H](O)[C@H](O[C@@H]2OC[C@@H](O)[C@H](O)[C@H]2O)[C@H]1O`, the cytotoxicity call is “inactive”. As to `COc1cccnc1N`, the cytotoxicity call was “inactive”. For `Cc1noc(C)c1NC(=O)Nc1ccc2c(c1)CC(=O)N([C@@H](C)CO)C[C@@H](C)[C@H](CN(C)Cc1ccc(C(F)(F)F)cc1)O2`, the cytotoxicity call was “inactive”. `O=C(OCc1ccccc1)c1cccnc1`: the cytotoxicity call was “active”. To `CCCNC(=O)C[C@@H]1CC[C@H]2[C@H](COc3ccc(NC(=O)c4ccc5c(c4)OCO5)cc3C(=O)N2C)O1` belongs “inactive”; to `CC(C)(C(=O)O)c1ccc([C@@H](O)CCCN2CCC(C(O)(c3ccccc3)c3ccccc3)CC2)cc1`, “inactive”. Take `O=C(Cc1ccncc1)NCC[C@@H]1CC[C@H](NC(=O)C2CCOCC2)[C@H](CO)O1`: the cytotoxicity call is “inactive”.

`COCC#Cc1ccc2c(c1)O[C@@H](CN(C)C(=O)Nc1ccc(OC)cc1)[C@H](C)CN([C@@H](C)CO)S2(=O)=O`: the cytotoxicity call was “inactive”. Consider `C[C@@H]1CCCCO[C@@H](CN(C)Cc2ccc(Cl)c(Cl)c2)[C@@H](C)CN([C@H](C)CO)C(=O)c2cc(NC(=O)Nc3ccc4c(c3)OCO4)ccc2O1`, for which the cytotoxicity call is “inactive”. `C[C@@H]1CC[C@]2(C(=O)O[C@@H]3O[C@H](CO)[C@@H](O)[C@H](O)[C@H]3O)CC[C@]3(C)C(=CC[C@H]4[C@@]5(C)C[C@@H](O)[C@H](O)[C@@](C)(CO)[C@@H]5CC[C@]43C)[C@@H]2[C@]1(C)O`: the cytotoxicity call was “inactive”. Regarding `Cc1ccc(S(=O)(=O)N(C)C[C@@H]2OCCCC[C@@H](C)Oc3ccc(NC(=O)Cc4ccccc4)cc3C(=O)N([C@H](C)CO)C[C@@H]2C)cc1`, the cytotoxicity call is “inactive”. For `C[C@@H]1CN([C@H](C)CO)C(=O)c2cc(NC(=O)NC3CCCCC3)ccc2O[C@@H]1CN(C)Cc1ccc(C(=O)Nc2ccccc2N)cc1`, the cytotoxicity call is “inactive”. With `COc1ccc(S(=O)(=O)N(C)C[C@H]2OCCCC[C@@H](C)Oc3ccc(NC(=O)NC4CCCCC4)cc3C(=O)N([C@@H](C)CO)C[C@H]2C)cc1`, the cytotoxicity call was “active”. With `CC(C)[C@H]1C(=O)N[C@@H](CCCNC(=N)N)C(=O)NCC(=O)N[C@@H](CC(=O)O)C(=O)N[C@H](Cc2ccccc2)C(=O)N1C`, the cytotoxicity call was “active”. `C[C@H]1CN([C@@H](C)CO)C(=O)c2cc(NS(=O)(=O)c3ccc(F)cc3)ccc2O[C@@H]1CN(C)S(=O)(=O)c1ccc(F)cc1`: the cytotoxicity call is “inactive”. Then `O=C1CCc2cc(OCCCCc3nnnn3C3CCCCC3)ccc2N1`, with “inactive”; and `CC(C)NC(=O)Nc1ccc2c(c1)C(=O)N([C@@H](C)CO)C[C@@H](C)[C@H](CN(C)Cc1ccc(-c3ccccc3)cc1)O2`, with “inactive”. To `C[C@H](CO)N1C[C@H](C)[C@@H](CN(C)C(=O)Nc2ccc3c(c2)OCO3)Oc2ccc(NC(=O)Nc3cccc4ccccc34)cc2C1=O` belongs “inactive”. Regarding `C[C@@H]1CN([C@H](C)CO)C(=O)c2cc(NC(=O)CCC(F)(F)F)ccc2O[C@@H]1CN(C)Cc1ccc(-c2ccccc2)cc1`, the cytotoxicity call is “inactive”. To `COc1ccc(NC(=O)Nc2ccc3c(c2)C(=O)N([C@H](C)CO)C[C@H](C)[C@@H](CN(C)CC2CC2)OCCCC[C@H](C)O3)cc1` belongs “inactive”. With `C[C@H](CO)N1C[C@H](C)[C@H](CN(C)S(=O)(=O)c2ccc(F)cc2)Oc2cc(C#Cc3ccncc3)ccc2S1(=O)=O`, the cytotoxicity call is “active”. Turning to `COCC(=O)N1C[C@@H](C)[C@H](OC)CN(C)C(=O)c2cc(NC(=O)c3ccc(F)cc3)ccc2OC[C@@H]1C`, the cytotoxicity call is “inactive”. Turning to `C[C@H](CO)N1C[C@H](C)[C@@H](CN(C)C(=O)NC2CCCCC2)OCCCC[C@H](C)Oc2ccc(NS(=O)(=O)c3ccccc3)cc2C1=O`, the cytotoxicity call was “inactive”. As for `Cc1noc(C)c1NC(=O)Nc1ccc2c(c1)C(=O)N([C@H](C)CO)C[C@@H](C)[C@H](CN(C)Cc1ccc(Cl)c(Cl)c1)OCCCC[C@H](C)O2`, the cytotoxicity call was “inactive”. `C[C@@H]1CN([C@H](C)CO)C(=O)Cc2cc(NC(=O)CCCCCC(=O)Nc3ccccc3N)ccc2O[C@@H]1CN(C)Cc1ccc(C(F)(F)F)cc1`: the cytotoxicity call is “active”. In the case of `COc1ccc(CN(C)C[C@@H]2Oc3ccc(NC(=O)Cn4cnnn4)cc3CC(=O)N([C@@H](C)CO)C[C@@H]2C)cc1`, the cytotoxicity call is “inactive”.

Consider `COc1ccc(S(=O)(=O)N(C)C[C@@H]2Oc3ccc(NS(=O)(=O)c4ccccc4)cc3C(=O)N([C@H](C)CO)C[C@H]2C)cc1`, for which the cytotoxicity call was “inactive”. Regarding `C=CCNC1=C2C[C@@H](C)C[C@H](OC)[C@H](O)[C@@H](C)/C=C(\C)[C@H](OC(N)=O)[C@@H](OC)/C=C\C=C(/C)C(=O)NC(=CC1=O)C2=O`, the cytotoxicity call is “active”. For the compound `Cc1cccc(N2CCC(N)CC2)c1`, the cytotoxicity call was “inactive”. Then `C[C@@H]1CN([C@@H](C)CO)C(=O)c2cccc(NC(=O)Nc3ccc4c(c3)OCO4)c2O[C@H]1CN(C)Cc1ccc(Cl)c(Cl)c1`, with “inactive”; and `C[C@H]1CN([C@@H](C)CO)S(=O)(=O)c2ccc(C#CCN(C)C)cc2O[C@H]1CN(C)C(=O)c1ccccc1F`, with “inactive”. For the compound `CCN(CC)CCOc1ccc2c(c1)C(=O)c1cc(OCCN(CC)CC)ccc1-2`, the cytotoxicity call was “active”. Then `C[C@@H]1CN([C@@H](C)CO)S(=O)(=O)c2ccc(C3=CCCC3)cc2O[C@@H]1CN(C)C(=O)c1cnccn1`, with “inactive”; and `C=CC1=C(C)C2=NC/1=C\C1=NC(=C\C3=NC(=C\C4=NC(=C\2)/C(C)=C4CCC(=O)O)/C(CCC(=O)O)=C3C)/C(C=C)=C1C`, with “inactive”.

As to `C[C@@H]1CN([C@@H](C)CO)C(=O)c2cccc(NC(=O)Nc3ccccc3)c2O[C@H]1CN(C)Cc1ccc(Cl)c(Cl)c1`, the cytotoxicity call is “active”. For the compound `COc1ccc(NC(=O)Nc2ccc3c(c2)C(=O)N([C@H](C)CO)C[C@H](C)[C@H](CN(C)Cc2ccncc2)OCCCC[C@@H](C)O3)cc1`, the cytotoxicity call is “inactive”. For `C[C@@H]1CN([C@@H](C)CO)C(=O)c2cc(NC(=O)Nc3cccc4ccccc34)ccc2O[C@H]1CN(C)C(=O)Nc1cccc2ccccc12`, the cytotoxicity call was “inactive”.

Regarding `C[C@H](CO)N1C[C@H](C)[C@@H](CN(C)S(=O)(=O)c2cccs2)Oc2ccc(NC(=O)C3CC3)cc2CC1=O`, the cytotoxicity call is “inactive”. To `CC(C)CC#Cc1ccc2c(c1)O[C@@H](CN(C)S(=O)(=O)c1ccc(F)cc1)[C@H](C)CN([C@H](C)CO)S2(=O)=O` belongs “inactive”; to `C[C@@H]1CCCCO[C@H](CN(C)Cc2ccc(C(F)(F)F)cc2)[C@@H](C)CN([C@H](C)CO)C(=O)c2cc(NC(=O)Nc3ccc(C(F)(F)F)cc3)ccc2O1`, “active”. Take `Cc1ccc(S(=O)(=O)N(C)C[C@@H]2Oc3c(NC(=O)c4cc(C)nn4C)cccc3C(=O)N([C@@H](C)CO)C[C@@H]2C)cc1`: the cytotoxicity call was “inactive”. `COC(=O)c1ccc(O)cc1`: the cytotoxicity call is “inactive”.

Consider `Cc1noc(C)c1NC(=O)N(C)C[C@@H]1Oc2ccc(NS(=O)(=O)c3ccccc3)cc2CC(=O)N([C@H](C)CO)C[C@@H]1C`, for which the cytotoxicity call is “inactive”. In the case of `CC(C)NC(=O)Nc1ccc2c(c1)CC(=O)N([C@@H](C)CO)C[C@H](C)[C@@H](CN(C)S(=O)(=O)c1ccc(F)cc1)O2`, the cytotoxicity call is “inactive”. On to `C[C@@H]1CCCCO[C@@H](CN(C)C(=O)Nc2ccc(C(F)(F)F)cc2)[C@H](C)CN([C@H](C)CO)C(=O)c2cc(NS(C)(=O)=O)ccc2O1`, for which the cytotoxicity call is “inactive”. Consider `C[C@@H]1CN([C@@H](C)CO)S(=O)(=O)c2ccc(C#Cc3ccncc3)cc2O[C@H]1CN(C)C(=O)c1ccncc1`, for which the cytotoxicity call is “inactive”. Turning to `Cc1ccccc1-c1ccc2c(c1)O[C@@H](CN(C)C(=O)Nc1ccc(C(F)(F)F)cc1)[C@@H](C)CN([C@@H](C)CO)S2(=O)=O`, the cytotoxicity call was “inactive”. Take `Cc1ccc(S(=O)(=O)N(C)C[C@H]2OCCCC[C@@H](C)Oc3ccc(NC(=O)Nc4ccc(F)cc4)cc3C(=O)N([C@H](C)CO)C[C@H]2C)cc1`: the cytotoxicity call is “inactive”. Consider `C[C@H](CO)N1C[C@H](C)[C@H](CN(C)C(=O)Nc2ccccc2)OCCCC[C@H](C)Oc2ccc(NC(=O)NC3CCCCC3)cc2C1=O`, for which the cytotoxicity call is “inactive”. Turning to `COC(=O)CCC(C)C1CCC2C3C(O)CC4CC(O)CCC4(C)C3CC(O)C12C` (configuration not stated), the cytotoxicity call is “active”.

On to `C[C@H]1CN([C@@H](C)CO)C(=O)c2cc(NS(=O)(=O)c3cn(C)cn3)ccc2O[C@H]1CN(C)Cc1ccccc1`, for which the cytotoxicity call is “inactive”. Then `COc1ccc(NC(=O)Nc2ccc3c(c2)C(=O)N([C@@H](C)CO)C[C@@H](C)[C@@H](CN(C)S(=O)(=O)c2ccc(C)cc2)OCCCC[C@H](C)O3)cc1`, with “inactive”.

With `C[C@@H]1CN([C@H](C)CO)C(=O)c2cc(NC(=O)Nc3ccc(F)cc3)ccc2O[C@H]1CN(C)C(=O)Nc1ccc(C(F)(F)F)cc1`, the cytotoxicity call is “inactive”. `O=C(Nc1cccc2cccnc12)[C@@H]1[C@H](c2cc(Cl)cc(Br)c2)CC(=O)N1C(=O)OCc1ccccc1`: the cytotoxicity call is “active”.

For `C[C@H]1CN([C@@H](C)CO)C(=O)c2cc(NC(=O)CCN3CCOCC3)ccc2O[C@H]1CN(C)Cc1ccc(C(=O)O)cc1`, the cytotoxicity call is “inactive”. Take `O=C(C[C@H]1CC[C@H]2[C@@H](COC[C@H](O)CN2S(=O)(=O)c2ccc(Cl)cc2)O1)N[C@H]1CCN(Cc2ccccc2)C1`: the cytotoxicity call was “inactive”.

As to `CC(=O)O[C@@H]1[C@H](OC(C)=O)N(C)C(=O)N1C`, the cytotoxicity call is “inactive”. For `COc1ccc(NC(=O)Nc2ccc3c(c2)C(=O)N([C@H](C)CO)C[C@@H](C)[C@@H](CN(C)Cc2ccc(Oc4ccccc4)cc2)O3)cc1`, the cytotoxicity call is “inactive”. For the compound `C[C@@H]1CN([C@@H](C)CO)C(=O)c2cc(NC(=O)Cc3ccccc3)ccc2O[C@@H]1CN(C)Cc1ccc(Oc2ccccc2)cc1`, the cytotoxicity call was “active”. With `C[C@H]1CCCCO[C@H](CN(C)C(=O)NC2CCCCC2)[C@@H](C)CN([C@@H](C)CO)C(=O)c2cc(NC(=O)Nc3ccc(F)cc3)ccc2O1`, the cytotoxicity call was “inactive”. On to `C(=N\c1nc2ccccc2[nH]1)/N(c1ccccc1)c1ccccc1`, for which the cytotoxicity call is “active”. To `C[C@H]1CN([C@@H](C)CO)C(=O)Cc2cc(NC(=O)Cc3cn(C)c4ccccc34)ccc2O[C@@H]1CN(C)Cc1ccc(C(F)(F)F)cc1` belongs “active”; to `Cc1ccc(S(=O)(=O)N(C)C[C@H]2Oc3cc(C#Cc4ccncc4)ccc3S(=O)(=O)N([C@@H](C)CO)C[C@@H]2C)cc1`, “active”; to `CCS(=O)(=O)N1C[C@]2(C1)CN([C@H](CO)c1[nH]c3cc(ccc3c12)OC)S(=O)(=O)c1ccc(cc1)C`, “inactive”.

These data come from the antibiotic and cytotoxicity screens of Wong et al. (2023).
